Bioassay records as filed in PubChem.
PNC inhibitor = inhibitors of perinucleolar compartment assembly. PC3M PTB-GFP, PNC prevalence imaging, 16 h; stronger effect = lower value. activity change (PNC), negative = inhibition, % at 10 µM. 3.1% of 140,000 active;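 active = readout at or below -70, meaning at least 70% loss of cells showing the perinucleolar compartment, a nuclear body marking cancer cells; inconclusive = readout between -30 and a set limit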;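 also: plate controls were DMSO wells for no effect and camptothecin positive control wells for full effect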
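Compounds are pinned in duplicate onto adhered PC3M cells stably expressing GFP-tagged PTB and incubated 16 h at 37 C. Cells are then fixed, nuclei stained with Hoechst, and PNC-positive cells counted.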
CBFb RUNX1 block = CBF-beta/RUNX1 interaction disruption; AlphaScreen CBFb-His/RUNX1-biotin binding, biochemical; Potency, µM (series often up to 59.8 µM), inactives show top-dose activity, negative = inhibition, hits mostly inhibitors; 230,000 tested, under 10 active; AID 1477; also: % of control where 0% means no effect
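Room-temperature protein-protein interaction test with 30 nM each of His-tagged CBF-beta and biotinylated RUNX1, 15 min with compound, then 90 min with nickel plus streptavidin beads. Signal read in AlphaScreen mode.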
ALDH1A1 inh = blocks purified human ALDH1A1 activity | AID 1030 | Purified ALDH1A1, NADH fluorescence, propionaldehyde substrate | 7.3% of 220,000 active | Potency, µM (titrated, usually from 75.3 µM), inactives show at the highest dose activity, negative = inhibition, usual class: inhibitors; active = well fitted inhibition curve with a large enough effect, not every such curve was filed as active; inconclusive = small, poorly fitted or top-dose-only effect, or another doubt; inactive = no such curve, though single readings can be large or run the other way;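 also: potency is read from the fitted curve at half-maximal effect; plate controls were no enzyme wells and a reference inhibitor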
Target sequence (P00352 whole entry, looked up): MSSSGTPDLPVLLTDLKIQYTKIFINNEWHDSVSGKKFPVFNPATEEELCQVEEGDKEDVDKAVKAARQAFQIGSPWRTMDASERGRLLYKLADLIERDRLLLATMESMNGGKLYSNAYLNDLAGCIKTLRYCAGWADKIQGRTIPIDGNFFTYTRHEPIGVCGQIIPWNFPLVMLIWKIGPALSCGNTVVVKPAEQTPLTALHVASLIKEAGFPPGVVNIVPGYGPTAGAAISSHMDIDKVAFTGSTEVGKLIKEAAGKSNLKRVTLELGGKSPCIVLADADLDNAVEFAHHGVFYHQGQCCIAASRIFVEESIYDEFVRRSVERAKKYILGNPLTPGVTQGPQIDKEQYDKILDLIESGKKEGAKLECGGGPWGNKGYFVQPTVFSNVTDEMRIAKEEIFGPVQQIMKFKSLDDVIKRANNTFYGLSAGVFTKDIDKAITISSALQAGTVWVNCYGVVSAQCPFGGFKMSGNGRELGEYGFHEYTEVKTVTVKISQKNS
HTT ATP protect = Huntington cell model cytoprotection by ATP luminescence; PC12 HTT-Q103 induced, cytoprotection, ATP luminescence, 40 h; Potency, µM (top dose mostly 56.4 µM), inactives show cytoprotection (ATP increase), actives largely listed as activators; 0.14% of 230,000 active; AID 1471; also: potency is read from the fitted curve at half-maximal effect; % of control where 0% means no effect; nearly all actives have a fitted effect of over 45% in size
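Cells were plated at 1500 per well in phenol red-free DMEM with 5% equine and 5% calf serum. Tebufenozide (100 nM final) and compounds were added, then ATPlite reagent, and luminescence was read.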
HPGD block = inhibitors of human 15-hydroxyprostaglandin dehydrogenase (HPGD) | purified HPGD, NADH fluorescence kinetic, PGE2 substrate | Potency, µM, without a hit: top-dose activity change, negative = inhibition, most hits filed as inhibitors | P15428 | 4.3% of 150,000 active; active = well fitted inhibition curve with a large enough effect, not every such curve was filed as active; inconclusive = small, poorly fitted or top-dose-only effect, or another doubt; inactive = no such curve, though single readings can be large or run the other way; also: potency is read from the fitted curve at half-maximal effect; % is scaled to controls: 0 for no effect and ±100 for the full control effect
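20 nM HPGD preincubated 15 min at room temperature with compound in 50 mM Tris-HCl pH 8, 0.01% Tween 20. Started with 1 mM NAD+ and 30 uM prostaglandin E2; NADH fluorescence (360/450 nm) read 5 times over 30-s intervals, last minus first.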
HttQ103 aggreg = reduces HttQ103-GFP aggregates in PC12 cells | PC12 HttQ103-GFP aggregates, Acumen cytometry, 40 h | Potency, µM (series often up to 46.1 µM), for inactives: at the highest dose activity change, negative = inhibition, usual class: inhibitors | 1.1% of 220,000 active | AID 1688; also: potency is read from the fitted curve at half-maximal effect; % is scaled to controls: 0 for no effect and ±100 for the full control effect; nearly all actives have a fitted effect of over 60% in size
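Ecdysone-promoter PC12 model expressing HTT exon 1 Q103 fused to GFP, induced by tebufenozide at 100 nM final. Compounds titrated; aggregates sized 1–25 µm scored on a 488 nm laser cytometer.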
* hit, by the source's call; ? = inconclusive; · = no result shown; [ ] = remark or other dose. Compounds with a hit are over-represented: about 11% of the library has one in this group of screens. Unless noted, calls follow the shape of the dose curve; as a rule, active = well fitted curve in the direction sought with a large enough effect; inconclusive = small, poorly fitted or top-dose-only effect, or another doubt; inactive = no such curve, though single readings can be large; an effect the other way counts as inactive or inconclusive.

SMILES	PNC inhibitor	CBFb RUNX1 block	ALDH1A1 inh	HTT ATP protect	HPGD block	HttQ103 aggreg
N#Cc1c(-c2cccs2)nc(SCC(=O)c2cccs2)[nH]c1=O	11	-5%	-2%	-22%	16µM*	13%
Cc1ccc(S(=O)(=O)c2ccc(C)cc2)cc1	7	5%	13%	-1%	-19%	-23%
CCCn1c(-c2nonc2N)nc2ccccc21	249	-3%	2%	3%[10 µM]	-16%	13µM*
CC(C)c1cc(C(=O)O)n(-c2ccccc2)n1	18	-1%	?	0%	-6%	9%[9.22 µM]
O=C(NC(=S)Nc1nc(-c2cccc([N+](=O)[O-])c2)cs1)c1cc(Cl)ccc1Cl	·	13%	28µM*	29%[10 µM]	·	19%[9.22 µM]
CCCCc1c(C)[nH]c(=S)[nH]c1=O	·	6%	·	0%[10 µM]	·	1%[9.22 µM]
O=C(CN1CCN(S(=O)(=O)c2ccc(Br)cc2)CC1)Nc1ccc(F)cc1	?	8%	32µM*	-8%[10 µM]	4%	-8%
CC1CN(C(=O)c2ccc(COc3ccc(C(C)C)cc3)o2)CC(C)O1 (configuration not stated)	·	0%	28µM*	-10%[10 µM]	·	-11%[9.22 µM]
CCCCCCCCCCCCCCCCCCCCCCCCCCCCCC	·	19%	·	·	·	·
CN(C)Cc1ccccc1-c1nc(N(C)Cc2ccco2)c2ccccc2n1	·	·	-7%	-18%	-13%	·
O=C(NCC(=O)N(c1cccnc1)C(C(=O)NC1CCCC1)c1cccs1)c1ccco1 (configuration not stated)	·	8%	-6%	15%[10 µM]	·	6%[9.22 µM]
Clc1ccc(C2=NNC(=NCC3CCCO3)SC2)cc1 (configuration not stated)	-24	-3%	8.9µM*	-16%[1.9 µM]	?	3%
FC(F)(F)c1cnc(NNC(=S)Nc2ccc(Cl)cc2)c(Cl)c1	?	-14%	5µM*	7%[10 µM]	-25%	11µM*
COc1ccc(/C(O)=C2\C(=O)C(=O)N(CCN(C)C)C2c2cc(OC)c(OC)c(OC)c2)c(C)c1 (configuration not stated)	31	2%	28µM*	-25%[10 µM]	-21%	4%
COc1ccc(N(Cc2cc3cc(OC)ccc3[nH]c2=O)C(=O)c2cccnc2)cc1	33	3%	?	-20%	·	5%
Cc1cc(C)n2nc(SCC(=O)N(C)C)nc2n1	?	6%	0%	2%	-3%	2%
Nc1nccc(Nc2ccc(S(N)(=O)=O)cc2)n1	·	·	10%[13.5 µM]	-8%[10 µM]	0%	·
Cc1cccc(CCNS(=O)(=O)c2ccc(S(=O)(=O)N3CCCCC3)cc2)c1	15	-3%	5%	-5%	-4%	-12%
CCN1CCN(C(=O)/C(C#N)=C/c2ccc(OC(F)F)cc2)CC1	·	3%	1%	-15%	·	-18%
COc1ccc(/C(O)=C2\C(=O)C(=O)N(CCN3CCOCC3)C2c2ccccc2OC)cc1 (configuration not stated)	?	-3%	-7%	16%[10 µM]	-2%	-4%
CCCOC1OC(=O)c2c1ccc(OC)c2OC (configuration not stated)	34	11%	-5%	17%[10 µM]	-30%	20%
CCOc1ccc(NC2=NCC(=O)N2Cc2cccs2)cc1	-105*	-2%	?	-39%	-16%	-4%
CC(=O)c1cccc(NC(=O)NNC(=O)c2ccc(Cl)cc2Cl)c1	·	5%	?	-23%	·	11µM*
CCOC(=O)c1c(NC(=S)NCc2ccccc2)sc2c1CCN(C(=O)OCC)C2	·	1%	·	-14%[10 µM]	·	7%[9.22 µM]
Cc1c(Cc2ccccc2)sc(NC(=O)c2ccco2)c1C(N)=O	-111*	20%	?	-31%[10 µM]	?	-19%
SMILES	PNC inhibitor	CBFb RUNX1 block	ALDH1A1 inh	HTT ATP protect	HPGD block	HttQ103 aggreg
COc1ccc(OCCCC(=O)Nc2ccc3c(c2)OCCO3)cc1	-20	-9%	22µM*	-10%[10 µM]	-20%	-10%
Cc1cccc2nc(-c3cccc(NC(=O)Cc4ccccc4)c3)cn12	-109*	-7%	?	·	-24%	-5%
COc1cc(/C=C2/C(=O)NN(c3cccc(C)c3)C2=O)ccc1OC(=O)c1ccco1	-7	2%	3.2µM*	6%[10 µM]	2µM*	1%
COc1cc(C(=S)N2CCOCC2)cc(OC)c1OC(=O)Cc1ccc(F)cc1	-5	-3%	28µM*	-4%[10 µM]	16µM*	-5%
COc1ccc(C(=O)NC(=S)Nc2ccccc2[N+](=O)[O-])cc1OC	·	-5%	?	-37%	·	9%
O=C(NCc1cccnc1)c1ccc(Cl)c(S(=O)(=O)Nc2ccccc2C(=O)NCc2cccnc2)c1	·	-6%	1%	-9%[10 µM]	·	5%
Cc1cc(=O)oc(C)c1C(=O)Nc1cccc(F)c1	·	5%	·	20%[10 µM]	·	13%[9.22 µM]
Cc1ccc([N+](=O)[O-])cc1NC(=O)c1ccoc1C	?	-1%	20µM*	29%[0.074 µM]	-19%	-23%
COc1ccc(NC(=O)CC2C(=O)N(C)C(=S)N2Cc2cccs2)cc1 (configuration not stated)	17	-3%	0%	1%[10 µM]	-2%	7%
O=C(O)[C@@H](O)[C@@H](O)[C@@H](O)[C@@H](O)C(=O)O (tested in a mixture with another compound)	·	-24%[21.7 µM]	27%[20.9 µM]	2%[40.3 µM]	7%	·
CCN(CC)C(=O)c1sc2[nH]c(=S)n(-c3ccccc3)c(=O)c2c1C	88	-13%	?	-20%	28µM*	10%
Cc1ccc(NC(=O)CSc2nn(-c3ccc(Cl)cc3)c(=S)s2)cc1S(=O)(=O)N(C)C	26	-8%	14µM*	-7%[10 µM]	?	-5%
Cc1ccc(C(=O)N2CCC(C(N)=O)CC2)cc1C	36	17%	?	-2%	-13%	-12%
CCCCC[n+]1cccc2c3ccccc3ccc21	·	1%	?	-97%	·	2.5µM*
N=c1n(CCCOc2ccccc2Cl)c2ccccc2n1CC(N)=O	·	10%	·	3%[10 µM]	·	-43%[9.22 µM]
Cc1cnc(CNc2cc(-c3ccc(N(C)C)cc3)ncn2)cn1	·	·	?	-59%	·	·
O=C(CSc1nc2ccccc2c(=O)[nH]1)c1ccc(O)cc1O	·	-2%	?	·	·	-26%
S=c1[nH]nc(CSCCOc2ccc(Cl)cc2Cl)o1	·	12%	0.1µM*	-27%[10 µM]	·	0%[9.22 µM]
Cc1cc2cc(CN(Cc3nnnn3C3CCCCC3)CC3CCCO3)c(=O)[nH]c2cc1C (configuration not stated)	29	5%	?	-11%	-7%	-4%[9.22 µM]
